# Screens from PubChem.
# RGS4-Gao reg = human RGS4-Galphao interaction regulation; P09471; Multiplexed bead flow cytometry, RGS4-Galphao binding; actives lie on both sides; binding response (% of control), % at 10 µM; 220,000 tested, 0.33% active; in the data active = binding response below about 49% or above about 150%; inactive = in between;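 note: fluorescent Galphao activated with aluminum fluoride binding bead-coupled RGS4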
# RGS8-Gao reg = modulates binding of RGS8 to human Galphao. multiplexed bead flow cytometry; actives lie on both sides. response (percent of control binding), % at 10 µM. 220,000 tested, 0.34% active. AID 1423; in the data active = response below about 60% or above about 140%; inactive = in between;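 note: Galphao activated as the GDP aluminium fluoride complex binding bead-coupled RGS8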
# RGS7-Gao = regulators of human RGS7-Galphao interaction | P09471 | Multiplexed bead flow cytometry, RGS7-Galphao binding; actives lie on both sides | 220,000 tested, 0.35% active | binding response (% of control), % at 10 µM; in the data active = binding response below about 49% or above about 150%;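 note: fluorescent Galphao held in activated GDP-AlF4 state binding bead-coupled RGS7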
# Avidin bead fluor = avidin bead compound fluorescence profile. Avidin beads, compound fluorescence 488/530 nm, flow cytometry; stronger effect = higher value. 220,000 tested, 0.38% active. fluorescence (KMESF) at 10 µM; in the data active = fluorescence above about 47
# RGS16-Gao = modulates binding between human RGS16 and Galphao | bead-based flow cytometry RGS16-Galphao binding, fluorescence; actives lie on both sides | binding response (% of control), % at 10 µM | 220,000 tested, 0.38% active;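 note: Galphao activated by GDP with aluminum fluoride before binding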
# GSH fluor = GSH bead compound fluorescence profile; GSH beads flow cytometry, compound fluorescence 488/530 nm; stronger effect = higher value; fluorescence (KMESF) at 10 µM; 190,000 tested, 0.25% active; AID 1776; in the data active = fluorescence above about 89;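 note: glutathione beads carrying GST-tagged Bcl family fusion proteins plus one bare bead set; values are compound well signal with DMSO vehicle wells as background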
# RGS4-Gao HTS = regulators of human RGS4-Galphao interaction; shares compounds with RGS16-Gao; 1,600 tested, 99% active; RGS4–Galpha-o binding response, % at 10 µM; multiplexed bead flow cytometry, RGS–Galpha-o binding;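 note: fluorescently labeled Galpha-o bound to GDP with aluminium fluoride binding biotinylated RGS beads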
# Avidin counter = counter-screen: compounds disrupting biotin binding to avidin beads; shares compounds with RGS16-Gao; streptavidin beads, fluorescein-biotin binding, flow cytometry; inhibition, % at 10 µM; 1,700 tested, under 10 active; AID 1783;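 active = inhibition above 50%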;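 note: median green fluorescence of gated singlet beads compared with DMSO control wells; 0% = DMSO wells and 100% = complete loss of bead fluorescence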
# RGS8-Gao single = RGS8-Galphao interaction regulation, single point confirmation; binding response (% of control), % at 10 µM; 1,700 tested, 3% active; AID 1836; shares compounds with RGS16-Gao; bead-based flow cytometry RGS8-Galphao binding, fluorescence; actives lie on both sides; in the data active = binding response below about 72% or above about 130%; inactive = in between;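 note: Galphao activated as GDP AlF4 complex before binding bead RGS8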
# RGS7-Gao confirm = confirmation of regulators of human RGS7-Galphao interaction; 1,700 tested, 7.8% active; bead-based flow cytometry RGS7-Galphao binding; actives lie on both sides; AID 1837; shares compounds with RGS16-Gao; response (percent of control binding), % at 10 µM; in the data active = response below about 75% or above about 130%; inactive = in between;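 note: fluorescent Galphao activated with GDP and aluminum fluoride binding bead-coupled RGS7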
# RGS16-Gao conf = RGS16-Galphao interaction regulation, single point confirmation. shares compounds with RGS16-Gao. bead-based flow cytometry, RGS16-Galphao binding; actives lie on both sides. response (% of control binding), % at 10 µM. 1,700 tested, 4% active. AID 1838; in the data active = response below about 74% or above about 130%; inactive = in between;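 note: Galphao activated as the GDP aluminium fluoride complex binding bead-coupled RGS16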
# RGS4-Gao single = confirmation of regulators of human RGS4-Galphao interaction; 1,700 tested, 4% active; binding response (% of control), % at 10 µM; shares compounds with RGS16-Gao; RGS4-Galphao binding, multiplexed bead flow cytometry; actives lie on both sides; in the data active = binding response below about 74% or above about 130%; inactive = in between
# RGS19-Gao conf = confirmation of regulators of human RGS19-Galphao interaction; shares compounds with RGS16-Gao; bead-based flow cytometry RGS19-Galphao binding; actives lie on both sides; response (percent of control binding), % at 10 µM; 1,700 tested, 5% active; AID 1841; in the data active = response below about 50% or above about 160%; inactive = in between;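 note: 100% = no compound control and 0% = blank background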
# Target sequence (P09471 whole entry, looked up): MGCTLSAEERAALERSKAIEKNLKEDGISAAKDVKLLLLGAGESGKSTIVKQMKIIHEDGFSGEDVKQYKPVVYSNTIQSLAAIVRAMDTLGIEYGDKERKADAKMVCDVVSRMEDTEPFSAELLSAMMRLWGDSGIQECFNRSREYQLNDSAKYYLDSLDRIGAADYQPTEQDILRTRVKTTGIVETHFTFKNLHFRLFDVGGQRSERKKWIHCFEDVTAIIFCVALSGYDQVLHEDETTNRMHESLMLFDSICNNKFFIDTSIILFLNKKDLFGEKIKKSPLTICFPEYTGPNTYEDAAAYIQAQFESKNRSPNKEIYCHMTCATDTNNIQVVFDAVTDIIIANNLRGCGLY
# Target sequence (P49795 whole entry, looked up): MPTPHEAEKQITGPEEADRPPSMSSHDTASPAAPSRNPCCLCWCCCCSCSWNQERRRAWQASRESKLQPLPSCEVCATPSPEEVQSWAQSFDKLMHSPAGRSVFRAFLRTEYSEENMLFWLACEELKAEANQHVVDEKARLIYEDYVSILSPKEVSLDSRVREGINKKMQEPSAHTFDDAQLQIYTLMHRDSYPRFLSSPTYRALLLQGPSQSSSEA
# * = called active by the depositor; ? = inconclusive; nt = no result given; [ ] = another dose, or the depositor's remark. Most compounds without a hit are left out; they make up all but 1.2% or so of the library. Unless noted, the rule behind the calls is not given here.
SMILES,RGS4-Gao reg,RGS8-Gao reg,RGS7-Gao,Avidin bead fluor,RGS16-Gao,GSH fluor,Avidin counter,RGS8-Gao single,RGS7-Gao confirm,RGS16-Gao conf,RGS4-Gao single,RGS19-Gao conf,others
Cc1c(Cl)cccc1NC(=S)N1CCN(Cc2ccccc2)CC1,107.3,125.9,109.7,29,225.8,17,2.2,102.4,105.8,101.2,100.8,93.2,
CCOC(=O)/C=C(\C)Sc1cc(O)c2ccccc2c1O,80.9,50.3*,?,0,11.2*,nt,nt,nt,nt,nt,nt,nt,RGS4-Gao HTS=80.9*
Cc1cc(C)cc(N(CC(=O)NCCSCc2ccccc2)S(C)(=O)=O)c1,118.5,103.7,180.1*[activator],77*,108.2,10,0.1,99.9,47.0*,81.8,60.2*,48.5*,RGS4-Gao HTS=118.5*
O=c1[nH]c(SCc2nc3c(cnn3-c3ccccc3)c(=O)[nH]2)nc2ccccc12,101.0,98.9,99.4,18,101.5,9,nt,nt,nt,nt,nt,nt,
CCOC(=O)C1C(=O)C=C(c2ccc(C)cc2)CC1c1cccc([N+](=O)[O-])c1 (stereo unspecified),99.1,100.3,99.8,13,100.2,12,nt,nt,nt,nt,nt,nt,
CCCCCC(=O)NC(=S)Nc1cccc(C(C)=O)c1,99.1,101.7,100.5,16,103.0,17,nt,nt,nt,nt,nt,nt,
Cc1ccc(S(=O)(=O)N2CCOCC2)cc1C(=O)NCCCn1ccnc1,91.5,93.4,92.7,7,94.0,31,nt,nt,nt,nt,nt,nt,
CCOC(=O)C1CCN(S(=O)(=O)Cc2ccccc2)CC1,101.5,101.9,100.8,36,104.0,23,nt,nt,nt,nt,nt,nt,
COc1ccccc1C(=O)NN1C(=O)/C(=C/c2cccn2C)SC1=S,nt,nt,nt,95*,nt,nt,-0.8,103.6,103.9,104.5,102.0,100.7,
CNC(=O)NC(=O)C(C)OC(=O)c1oc2ccccc2c1CSc1ccc(Cl)cc1 (stereo unspecified),98.0,84.9,97.5,0,58.6,7,nt,nt,nt,nt,nt,nt,
CCOC(=O)CC(NC(=O)Cn1nnc(-c2ccccc2F)n1)c1ccccc1Cl (stereo unspecified),104.8,102.7,100.0,24,105.1,12,nt,nt,nt,nt,nt,nt,
N#C/C(=C1\CCCN1)c1nc2ccccc2c(=O)[nH]1,99.8,99.7,99.8,15,102.4,31,nt,nt,nt,nt,nt,nt,
CC(NC(=S)Nc1ccc(S(=O)(=O)N2CCOCC2)cc1)C1CC2CCC1C2 (stereo unspecified),97.2,83.3,96.6,1,30.0,8,nt,nt,nt,nt,nt,nt,
COc1cc(C(=O)OCC(=O)NC2CCS(=O)(=O)C2)ccc1OCc1c(C)noc1C (stereo unspecified),100.0,104.0,154.4*[activator],73*,124.6,15,1.2,100.0,99.1,96.0,98.2,101.1,RGS4-Gao HTS=100.0*
CCc1ccc(OCC(=O)Nc2cc(S(=O)(=O)CC)ccc2O)cc1,97.0,97.3,96.6,12,94.7,79,nt,nt,nt,nt,nt,nt,
O=C(CCSCc1cccc(Cl)c1)NC1CCCC1,102.9,101.3,100.0,14,105.7,12,nt,nt,nt,nt,nt,nt,
